Compound activity (PubChem)
Compounds with a hit are over-represented: about 1.7% of the library has one in this group of screens.
mIDH1 inhibitor = qHTS for Inhibitors of mutant isocitrate dehydrogenase 1 (IDH1): qHTS; 0.093% of 390,000 active; AID 602179, 2012; IDH1-R132H enzyme, NADPH consumption, diaphorase/resazurin fluorescence; Potency, µM (titrated, usually from 76.6 µM), for inactives: at the highest dose activity change, negative = inhibition, hits mostly inhibitors; Isocitrate dehydrogenase [NADP] cytoplasmic (Homo sapiens), O75874; note: potency is the fitted concentration of half-maximal effect; % is set by controls: 0 for no effect and ±100 for the full control effect; nearly all actives have a fitted effect of over 65% in size
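IDH1-R132H (0.5 ug/mL) preincubated 30 min with compound, then NADPH (0.016 mM) and alpha-KG (2 mM) added; 80 min at RT, pH 7.5. Remaining NADPH coupled via diaphorase/resazurin to fluorescence (540/590 nm); concentration-response curves normalized to no-enzyme control.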
HEK293 tox = qHTS of GLP-1 Receptor Inverse Agonists: Cytotox Screen; HEK293 cAMP-luciferase reporter cells, luminescence, 24 h; Potency, µM (top dose mostly 38.3 µM), without a hit: at the highest dose activity change, negative = inhibition, actives largely listed as inhibitors; 0.13% of 410,000 active; AID 624418, 2012;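 note: loss of luciferase light is scored as toxicity; potency is the fitted concentration of half-maximal effect; % is set by controls: 0 for no effect and ±100 for the full control effect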
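Cells in DMEM/10% Nu serum/1% pen-strep, 1536-well format. Pre-incubated 12 h, dosed with 23 nL compound, incubated a further 24 h. Luciferase detection, 12 min at room temp, luminescence.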
LDHA inh = qHTS assay for inhibitors of human lactate dehydrogenase; 0.15% of 480,000 active; purified LDHA, NADH/diaphorase-resazurin fluorescence; hits give low values; L-lactate dehydrogenase A chain (Homo sapiens), P00338; activity change, % (values are at about 110 or 230 µM); in the data active = activity change below about -30%; inconclusive = mostly about -25% to -30%;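 note: plate controls were DMSO wells for no effect and wells without enzyme for full effect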
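Human LDH5 (2 nM) was incubated with 0.06 mM NADH and 0.2 mM pyruvate for 5 min at room temperature in Tris pH 7.4. Remaining NADH was coupled through diaphorase/resazurin, and resorufin fluorescence was read at 0 and 20 min.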
GLP1R inv ag = qHTS of GLP-1 Receptor Inverse Agonists (Inhibition Mode). Glucagon-like peptide 1 receptor (Homo sapiens), P43220. HEK293 GLP-1R CRE-luciferase, luminescence, 24 h; GLP-1R form is constitutively active. Potency, µM (titrated, usually from 38.3 µM), inactives show at the top dose activity change, negative = inhibition, hits mostly inhibitors. 1.6% of 410,000 active; note: potency is the fitted concentration of half-maximal effect; % is set by controls: 0 for no effect and ±100 for the full control effect; nearly all actives have a fitted effect of over 55% in size
Target sequence (P43220 whole entry, looked up): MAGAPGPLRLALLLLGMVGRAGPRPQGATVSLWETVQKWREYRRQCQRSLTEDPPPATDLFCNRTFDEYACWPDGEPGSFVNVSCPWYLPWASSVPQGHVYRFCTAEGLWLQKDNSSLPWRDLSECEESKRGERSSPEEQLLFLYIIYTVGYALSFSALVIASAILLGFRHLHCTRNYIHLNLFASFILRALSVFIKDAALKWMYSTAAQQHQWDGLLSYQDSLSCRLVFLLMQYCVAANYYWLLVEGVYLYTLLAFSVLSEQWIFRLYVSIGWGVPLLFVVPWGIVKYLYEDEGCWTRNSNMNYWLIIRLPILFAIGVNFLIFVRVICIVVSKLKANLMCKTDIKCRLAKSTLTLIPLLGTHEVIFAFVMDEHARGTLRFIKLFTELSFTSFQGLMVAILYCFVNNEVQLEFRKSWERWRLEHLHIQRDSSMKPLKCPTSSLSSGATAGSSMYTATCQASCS
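HEK293 cells stably co-expressing a cAMP-responsive luciferase reporter and constitutively active GLP-1R were seeded, incubated 12 h, then exposed to compounds for 24 h at 37 C. Luminescence was read 12 min after detection reagent; inverse agonists lower signal.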
PTHR1 ag = qHTS for PTHR1 Agonists: Primary Screen; HEK293 GP2 PTHR1 cells, GloSensor cAMP luminescence, 1 h; Potency, µM (top dose mostly 115 µM), inactives show at the top dose activation, most hits filed as activators; 0.075% of 410,000 active; note: potency is the fitted concentration of half-maximal effect; nearly all actives have a fitted effect of over 55% in size
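HEK-293-derived GP2 cells expressing PTHR1 and a GloSensor cAMP reporter, 3,000/well, plated overnight, given luciferin plus IBMX (each 0.5 mM as added) for 1 h at 37 °C, then compound for 1 h at 37 °C. Luminescence was read after 15 min at room temperature.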
GLP-1R agonist = qHTS of GLP-1 Receptor Agonists; Glucagon-like peptide 1 receptor (Homo sapiens), P43220; HEK293 GLP-1R CRE-luciferase, luminescence, 4-6 h; cells express a hypersensitive GLP-1R form; Potency, µM (top dose mostly 45.6 µM), inactives show top-dose activation, hits mostly activators; 0.007% of 380,000 active; note: potency is the fitted concentration of half-maximal effect; % of control where 0% means no effect
* hit, by the source's call; i = inactive; ? = inconclusive; . = no result given; [ ] = another dose, or the depositor's remark. Unless noted, calls come from the whole dose curve; as a rule, active = well fitted curve in the direction sought with a large enough effect; inconclusive = small, poorly fitted or top-dose-only effect, or another doubt; inactive = no such curve, though single readings can be large; an effect the other way counts as inactive or inconclusive.

SMILES	mIDH1 inhibitor	HEK293 tox	LDHA inh	GLP1R inv ag	PTHR1 ag	GLP-1R agonist
CC(=O)N1CCC2(CC1)Oc1ccc(Br)cc1C1CC(c3ccc(Cl)cc3)=NN12 (stereo unspecified)	.	.	9.6	.	.	.
Clc1ccc(-c2cc3ccccc3nc2N2CCCC2)cc1	-2.2%	-20.4%	-2.1	?	i	-2.1%
CC(NC(=O)COc1ccc(C#N)cc1)C12CC3CC(CC(C3)C1)C2 (stereo unspecified)	.	.	7.7	.	.	.
Cc1nnc(SCC(=O)Nc2ccc(OC(F)F)c(Cl)c2)n(N)c1=O	11.4%	1.8%	-36.0*	43.5%	-33.0%	5.7%
COc1ccc(-c2cc3c(=O)[nH]nc(SCC(=O)N4CCCC4)n3n2)cc1OC	.	.	-8.5	.	.	.
C=CCC1(CC=C)CCCN1C(=O)c1cc(COc2cccc(C(F)(F)F)c2)on1	11.2%	-4.6%	3.4	10µM*	-72.1%	3.6%
CN1CCC(N(C)S(=O)(=O)c2ccc(NC(=O)COc3ccc(F)cc3)cc2)CC1	-0.4%	14.5%	-15.7	?	i	-0.7%
COc1cc(/C=C(\CC(=O)O)c2nc3ccccc3s2)ccc1OCC(=O)Nc1ccccc1F	-2.5%	-3.6%	-34.7*	0.4%	-9.7%	13.4%
Cc1ccc(NC(=O)CC(O)(c2nccn2C)C(F)(F)F)cc1C (stereo unspecified)	.	.	-2.3	.	.	.
COc1ccc(-[n+]2c(C)cc(/C=C3\Sc4ccccc4N3C)cc2C)cc1	22.3%	-23.6%	1.9	?	-29.4%	0.0%
Cc1cn2c(=O)cc(CSc3ccccc3NC(=O)COc3ccccc3Cl)nc2s1	.	.	-2.1	.	.	.
CCN(c1ccccc1)S(=O)(=O)c1ccc(Cl)nc1	2.5%	-3.7%	-4.4	-0.3%	i	1.2%
CCCCNC(=O)COC(=O)c1c2c(nc3ccccc13)/C(=C\c1cccs1)CC2	-1.0%	i	5.5	6.31µM*	i	13.2%
COc1ccc(OC)c(CN(Cc2ccc(C#N)cc2)C2CC2)c1	.	.	1.7	.	.	.
O=c1[nH]c(=O)n(C(c2ccccc2)(c2ccccc2)c2ccccc2)cc1N(CCO)CCO	3.0%	7.5%	-0.3	10µM*	-29.4%	-1.2%
CCC1CCCCN1CCCNC(=O)c1cn(CC)c2ccc(S(=O)(=O)N3CCc4ccccc4C3)cc2c1=O (stereo unspecified)	-6.1%	-7.5%	-1.6	?	i	11.0%
FC(F)(F)c1nc(N2CCCC2)ncc1-c1nnnn1-c1ccc(Cl)cc1	4.2%	-25.5%	1.0	7.08µM*	-19.3%[57.5 µM]	-0.6%
Cc1ccc(SCc2ccc(C(=O)Nc3c(C)cc(C)cc3C)cc2)cc1	.	.	-24.4	.	.	.
O=C(CC1SC(=Nc2ccccc2)N(CCc2c[nH]c3ccccc23)C1=O)Nc1ccccc1F (stereo unspecified)	3.0%	?	-8.8	6.31µM*	i	5.6%
Clc1ccccc1-c1nc(Nc2ccccc2)nc2ccc(Br)cc12	.	42.1%	-12.6	10µM*	-12.8%	.
CCOc1ccc(NC(=S)N(CCc2c(C)[nH]c3ccccc23)Cc2cccnc2)cc1	0.4%	0.4%	-2.3	10µM*	-17.1%	-1.2%
CCn1nc(C)c(CN2CCc3c([nH]c4ccccc34)C2C(C)(C)C)c1C (stereo unspecified)	-9.1%	-0.1%	-1.8	7.08µM*	i	5.0%
CN(CCOc1ccc(F)cc1)c1nc(-c2cccnc2)nc2ccccc12	.	.	1.0	.	.	.
COCC1CCCN(C(=O)c2ccc3oc(Cc4ccc(Cl)cc4)nc3c2)C1 (stereo unspecified)	-9.4%	-16.3%	-9.2	10µM*	-26.3%	4.0%
CN(C)C(CNC(=O)c1ccc(Cl)c(S(=O)(=O)N2CCCCCC2)c1)c1ccccc1 (stereo unspecified)	13.6%	-0.2%	-1.9	7.94µM*	-31.2%	9.2%
SMILES	mIDH1 inhibitor	HEK293 tox	LDHA inh	GLP1R inv ag	PTHR1 ag	GLP-1R agonist
Cc1ccccc1CS(=O)CCC(=O)Nc1ccccc1 (stereo unspecified)	.	.	0.5	.	.	.
CC(C)C[C@H](NC(=O)Nc1ccc(F)cc1)C(=O)O	.	.	4.3	.	.	.
Oc1[nH]c2c(Cl)cc(Cl)cc2c1N=NC(=S)NCC1CCCO1 (stereo unspecified)	3.9%	3.98µM*	0.3	?	-19.9%	10.7%
CC12CCC=CC1=C(C=O)C1C2CCC2(C)C(O)CCC12 (stereo unspecified)	0.7%	?	1.8	11.2µM*	-11.1%	7.9%
COc1ccc2ccccc2c1CNC(C)c1ccccc1 (stereo unspecified)	-7.6%	?	-19.6	?	-11.2%	-2.7%
O=S(=O)(c1ccc2ccccc2c1)N1CCN(C(=S)Nc2ccc(F)cc2)CC1	4.9%	-14.4%	-6.3	?	-21.1%	-2.7%
COc1cccc(-c2cnc3c(NC=O)cc(-c4ccc(OC)cc4OC)cn23)c1	.	-36.5%	0.1	0.794µM*	-20.1%	?
C=CCNC(=S)Nc1sc2c(c1C(=O)OCC)CC(C)(CC)OC2 (stereo unspecified)	0.9%	10µM*	-3.0	-3.4%	-5.0%	0.7%
CCCCc1ccc(N=Cc2ccccc2O)cc1	.	.	0.5	.	.	.
CN(C)CCNC(=O)c1ccc2c(c1)N(Cc1ccc(F)cc1)CCS2	0.9%	1.4%	-0.1	3.16µM*	-14.0%	-2.8%
O/N=C/c1cc(Br)cc(Br)c1OCc1ccccc1	-5.2%	-5.5%	-3.8	10µM*	i	5.2%
COC(=O)N/N=C/c1cc(Cl)c(OCc2ccccc2F)c(OC)c1	14.2%	-15.8%	-7.9	10µM*	-8.2%	9.0%
O=C(NC(c1ccc(Cl)cc1)c1ccsc1)C1CCN(Cc2ccc(Oc3ccccc3)cc2)CC1 (stereo unspecified)	.	-23.7%	-9.0	10µM*	-6.6%	1.7%
C[C@H]1CN([C@@H](C)CO)C(=O)Cc2cc(NC(=O)CCC(F)(F)F)ccc2O[C@H]1CN(C)Cc1ccc(C(F)(F)F)cc1	-7.5%	-10.7%	1.0	10µM*	i	-3.5%
COc1ccccc1NC(=O)CSc1nc2ccccc2cc1Cc1ccccc1	4.1%	4.0%	-4.3	10µM*	i	1.2%
Cc1cc(C)c(C)c(N=Nc2nc3ccccc3n2C)c1C	7.0%	?	-2.8	7.94µM*	-8.0%	19.2%
CCOc1ccc(NC(=S)NC23CC4CC(CC(C4)C2)C3)cc1	12.6%	3.6%	1.8	4.5%	9.4%	-2.0%
